From PubChem BioAssay (NCATS) come the findings set out here.

Molecules are shown by their SMILES. Unmarked numbers belong to inactive results. Results filed as inconclusive are left out. Activity calls are given as the source filed them. Unless noted, calls follow the shape of the dose curve; as a rule, active = well fitted curve in either direction with a large enough effect (not every such curve was filed as active); inconclusive = small, poorly fitted or top-dose-only effect, or another doubt; inactive = flat fitted curve, though single readings scatter.

Assay [1] in a line: AP1 Signaling Pathway (AID 357).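 Also: ME-180 reporter cells stimulated with EGF at its EC50 level; % is scaled to controls: 0 for no effect and ±100 for the full control effect.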 As to conditions: ME-180 AP-1-bla reporter, EGF-induced, beta-lactamase ratio, 5 h; at 17.2 µM (top of the series) unless noted. A digest of the protocol:
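Read-out was the 460nm/530nm emission ratio (excitation 405nm) after CCF4 loading for 2.5 hours at room temperature. Cells carried an AP-1-driven beta-lactamase reporter, were stimulated with EC50 EGF plus compound for 5 hours, and AC50 values came from titrations.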

A short description of assay [2]: Stat Signaling Pathway (AID 446).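 Also: ME-180 cervical cancer cells given 40 pM IL-6 alongside compound; SIE-controlled beta-lactamase reporter measured as 460/530 nm FRET emission ratio; % is scaled to controls: 0 for no effect and ±100 for the full control effect.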 The settings on record: ME-180 SIE beta-lactamase reporter, IL-6 stimulated, 5 h; at 17.2 µM (top of the series) unless noted. A digest of the protocol:
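Screening format detects activators and inhibitors alike: ME-180 SIE-bla cells stimulated at 40 pM IL-6 for 5 hrs with compound, then dual-emission beta-lactamase read at 405 nm excitation.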

Assay [3] addresses Glucocorticoid receptor (Homo sapiens) (UniProt P04150). Description: GR-GFP Redistribution (AID 450;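 active = compounds whose dose series gives a full or clear partial fitted curve of increased nuclear translocation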; also: potency is read from the fitted curve at half-maximal effect).
The target is the same in assay [4]. As to the kind of experiment: GR-EFC Redistribution (AID 451; calls by dose curve; also: potency is read from the fitted curve at half-maximal effect). The settings on record: CHO-K1 GR-EFC translocation, beta-gal luminescence, 2 h. A digest of the protocol: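 CHO-K1 cells expressing nuclear EA and GR-ED fragments of b-gal; compounds titrated up to 46 uM final, 2 h at 37 C. GR nuclear translocation read as complemented b-gal luminescence after 1 h RT detection.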

Assay [5] has as its target Mitogen-activated protein kinase 10 (Mus musculus) (UniProt Q61831). As to the kind of experiment: JNK3 AlphaScreen Assay (AID 530).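 Also: kinase came from lysate of stimulated human HepG2 cells; signal reports phosphorylation of biotinylated GST-cJun 1-79 at Ser73 with 10 µM ATP; % is scaled to controls: 0 for no effect and ±100 for the full control effect.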 The method, boiled down: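 Pre-activated (IL-1β/TNFα) JNK3 in HepG2 lysates phosphorylates biotin-GST-cJun(1-79), 10 uM ATP; anti-phospho-cJun(Ser73) AlphaScreen read at room temperature, pH 7.6 Tris buffer. Compounds pre-incubated 15 min as titrations.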
For orientation: In Alpha technology, singlet oxygen from a donor bead excites a nearby acceptor bead.

The target in assay [6] is Cytochrome P450 3A4 (Homo sapiens) (UniProt P08684). As to the kind of experiment: qHTS Assay for Activators of Cytochrome P450 3A4 (AID 885; active = well fitted curve in the direction sought with a large enough effect; an effect the other way counts as inactive or inconclusive; also: nearly all actives have a fitted effect of over 65% in size). The method, boiled down:
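Steps: enzyme/substrate mix dispensed; compound added, 10 min RT; NADPH regeneration solution added, 60 min RT; luciferin detection buffer stops reaction; 20 min later luminescence measured.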
For orientation: Quantitative high-throughput screening tests each substance at several concentrations.

In assay [7] the target is Ubiquitin carboxyl-terminal hydrolase 1 (Homo sapiens) (UniProt O94782). Description: Inhibitors of USP1/UAF1: Pilot qHTS (AID 504865; active = well fitted curve in the direction sought with a large enough effect; an effect the other way counts as inactive or inconclusive;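 also: rhodamine fluorescence freed from ubiquitin-rhodamine substrate followed over time; top concentration of the series differs between compounds; % is scaled to controls: 0 for no effect and ±100 for the full control effect; nearly all actives have a fitted effect of over 35% in size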). A digest of the protocol: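 In 50mM HEPES pH 7.8 containing 0.5mM EDTA, 1mM TCEP, 0.1 mg/ml BSA and 0.01% Tween-20, 1nM USP1/UAF1 is exposed to compound for 15 min, then Ub-Rho (150nM final) is added and fluorescence is read over time.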

The target of assay [8] is 3',5'-cyclic-AMP phosphodiesterase 4B (Homo sapiens) (UniProt Q07343). As to the kind of experiment: qHTS Assay for Inhibitors of PDE-IV (AID 607; active = well fitted activation curve with a large enough effect in the main read-out, with a control signal flat, not every such curve was filed as active; also: % of control where 0% means no effect). The method, boiled down:
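The readout is membrane depolarisation from a cAMP-sensing CNG channel, detected with a potential dye at ex 535/em 590. Cells were HEK293-derived (endogenous PDE-IV) at 1000 cells/well, titrated up to 22.9 uM final.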

Assay [9] concerns the target Cytochrome P450 3A4 (Homo sapiens) (UniProt P08684). As to the kind of experiment: qHTS Assay for Inhibitors and Substrates of Cytochrome P450 3A4 (AID 884; active = well fitted curve in the direction sought with a large enough effect; an effect the other way counts as inactive or inconclusive; also: potency is read from the fitted curve at half-maximal effect; nearly all actives have a fitted effect of over 50% in size). The method, boiled down:
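20 nM human CYP3A4 with 25 uM Luciferin-PPXE (at KM) in 200 mM KPO4, preincubated 10 min with compound; NADPH regeneration started a 60 min RT reaction. Luciferin detected by luminescence, normalized to 57 uM ketoconazole as full inhibition.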

In assay [10] the target is Cytochrome P450 2C19 (Homo sapiens) (UniProt P33261). Description: qHTS Assay for Inhibitors and Substrates of Cytochrome P450 2C19 (AID 899; active = well fitted curve in the direction sought with a large enough effect; an effect the other way counts as inactive or inconclusive; also: potency is read from the fitted curve at half-maximal effect; nearly all actives have a fitted effect of over 60% in size). The method, boiled down: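 5 nM human CYP2C19 with 10uM Luciferin-H EGE (at KM) in 50mM KPO4, compound preincubated 10 min at 37C, then NADPH regeneration for 60 min at 37C. Luciferin read by luminescence after detection reagent; normalized to 57uM ketoconazole as full inhibition.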
Chain of Cytochrome P450 2C19 (Homo sapiens) (P33261 whole entry, looked up): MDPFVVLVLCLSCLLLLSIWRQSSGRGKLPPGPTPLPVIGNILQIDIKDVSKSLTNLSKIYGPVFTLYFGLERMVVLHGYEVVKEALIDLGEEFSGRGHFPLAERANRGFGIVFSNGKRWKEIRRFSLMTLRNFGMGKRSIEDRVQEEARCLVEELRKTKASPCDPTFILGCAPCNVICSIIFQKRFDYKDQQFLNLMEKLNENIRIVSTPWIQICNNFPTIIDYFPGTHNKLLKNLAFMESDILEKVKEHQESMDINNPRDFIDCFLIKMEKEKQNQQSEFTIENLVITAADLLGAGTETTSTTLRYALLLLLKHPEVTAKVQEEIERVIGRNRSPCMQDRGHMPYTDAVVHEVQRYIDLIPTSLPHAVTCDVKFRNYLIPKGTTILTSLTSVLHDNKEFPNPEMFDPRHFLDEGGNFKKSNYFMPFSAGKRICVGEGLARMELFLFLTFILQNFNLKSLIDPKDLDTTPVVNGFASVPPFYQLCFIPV

Chain of Glucocorticoid receptor (Homo sapiens) (P04150 whole entry, looked up, the tested form may be a part): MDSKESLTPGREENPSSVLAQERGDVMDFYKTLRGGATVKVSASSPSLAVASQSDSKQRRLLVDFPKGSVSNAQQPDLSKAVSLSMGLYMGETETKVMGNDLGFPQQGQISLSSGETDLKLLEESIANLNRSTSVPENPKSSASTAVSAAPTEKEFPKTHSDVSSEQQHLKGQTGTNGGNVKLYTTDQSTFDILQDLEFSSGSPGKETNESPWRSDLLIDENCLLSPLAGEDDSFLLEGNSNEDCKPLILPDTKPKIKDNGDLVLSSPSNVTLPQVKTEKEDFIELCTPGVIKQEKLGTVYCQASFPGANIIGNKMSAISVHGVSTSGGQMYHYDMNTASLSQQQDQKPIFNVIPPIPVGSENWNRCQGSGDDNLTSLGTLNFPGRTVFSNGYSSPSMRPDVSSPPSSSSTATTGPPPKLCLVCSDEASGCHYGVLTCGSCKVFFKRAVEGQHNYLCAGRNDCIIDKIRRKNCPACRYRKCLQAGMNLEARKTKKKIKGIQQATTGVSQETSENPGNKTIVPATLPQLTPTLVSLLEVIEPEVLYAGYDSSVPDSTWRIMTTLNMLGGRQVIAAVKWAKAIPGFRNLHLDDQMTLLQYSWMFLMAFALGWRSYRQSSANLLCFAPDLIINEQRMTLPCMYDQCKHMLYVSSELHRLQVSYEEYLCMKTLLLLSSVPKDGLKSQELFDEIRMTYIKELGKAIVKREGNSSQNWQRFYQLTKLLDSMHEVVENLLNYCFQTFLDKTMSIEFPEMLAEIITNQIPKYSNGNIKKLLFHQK
Chain of Cytochrome P450 3A4 (Homo sapiens) (P08684 whole entry, looked up): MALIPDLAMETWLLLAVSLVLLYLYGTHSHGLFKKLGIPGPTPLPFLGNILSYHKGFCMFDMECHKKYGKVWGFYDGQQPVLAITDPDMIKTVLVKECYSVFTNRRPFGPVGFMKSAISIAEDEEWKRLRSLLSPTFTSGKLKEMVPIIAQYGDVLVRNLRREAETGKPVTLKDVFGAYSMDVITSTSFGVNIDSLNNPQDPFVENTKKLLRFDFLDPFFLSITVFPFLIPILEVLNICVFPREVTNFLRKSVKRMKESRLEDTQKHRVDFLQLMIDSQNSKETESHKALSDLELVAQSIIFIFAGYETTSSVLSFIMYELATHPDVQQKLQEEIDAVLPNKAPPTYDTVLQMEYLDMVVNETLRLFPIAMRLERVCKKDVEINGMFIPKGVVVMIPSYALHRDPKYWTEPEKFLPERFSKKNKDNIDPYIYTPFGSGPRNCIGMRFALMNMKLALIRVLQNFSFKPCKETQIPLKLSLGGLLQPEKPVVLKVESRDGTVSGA
Chain of 3',5'-cyclic-AMP phosphodiesterase 4B (Homo sapiens) (Q07343 whole entry, looked up): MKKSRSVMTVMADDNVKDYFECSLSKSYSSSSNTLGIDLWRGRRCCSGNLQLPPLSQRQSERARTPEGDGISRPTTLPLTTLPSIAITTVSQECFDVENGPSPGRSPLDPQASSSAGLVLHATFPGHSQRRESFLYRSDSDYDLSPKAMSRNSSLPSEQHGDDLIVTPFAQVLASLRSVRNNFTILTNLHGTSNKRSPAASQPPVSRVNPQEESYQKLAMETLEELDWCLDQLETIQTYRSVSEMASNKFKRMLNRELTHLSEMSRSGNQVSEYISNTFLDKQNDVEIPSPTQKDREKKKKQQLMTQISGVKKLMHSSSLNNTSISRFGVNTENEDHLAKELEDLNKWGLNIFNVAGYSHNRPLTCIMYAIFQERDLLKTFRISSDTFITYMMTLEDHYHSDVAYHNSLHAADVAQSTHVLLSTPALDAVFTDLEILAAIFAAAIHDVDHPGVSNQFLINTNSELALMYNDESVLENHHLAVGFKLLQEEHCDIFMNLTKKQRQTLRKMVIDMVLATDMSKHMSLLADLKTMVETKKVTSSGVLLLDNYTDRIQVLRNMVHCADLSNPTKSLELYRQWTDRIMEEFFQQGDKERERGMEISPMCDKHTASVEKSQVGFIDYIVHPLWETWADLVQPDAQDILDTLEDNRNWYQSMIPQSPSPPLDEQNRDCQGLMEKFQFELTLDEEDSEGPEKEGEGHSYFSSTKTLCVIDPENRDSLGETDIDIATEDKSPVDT
Chain of Ubiquitin carboxyl-terminal hydrolase 1 (Homo sapiens) (O94782 whole entry, looked up): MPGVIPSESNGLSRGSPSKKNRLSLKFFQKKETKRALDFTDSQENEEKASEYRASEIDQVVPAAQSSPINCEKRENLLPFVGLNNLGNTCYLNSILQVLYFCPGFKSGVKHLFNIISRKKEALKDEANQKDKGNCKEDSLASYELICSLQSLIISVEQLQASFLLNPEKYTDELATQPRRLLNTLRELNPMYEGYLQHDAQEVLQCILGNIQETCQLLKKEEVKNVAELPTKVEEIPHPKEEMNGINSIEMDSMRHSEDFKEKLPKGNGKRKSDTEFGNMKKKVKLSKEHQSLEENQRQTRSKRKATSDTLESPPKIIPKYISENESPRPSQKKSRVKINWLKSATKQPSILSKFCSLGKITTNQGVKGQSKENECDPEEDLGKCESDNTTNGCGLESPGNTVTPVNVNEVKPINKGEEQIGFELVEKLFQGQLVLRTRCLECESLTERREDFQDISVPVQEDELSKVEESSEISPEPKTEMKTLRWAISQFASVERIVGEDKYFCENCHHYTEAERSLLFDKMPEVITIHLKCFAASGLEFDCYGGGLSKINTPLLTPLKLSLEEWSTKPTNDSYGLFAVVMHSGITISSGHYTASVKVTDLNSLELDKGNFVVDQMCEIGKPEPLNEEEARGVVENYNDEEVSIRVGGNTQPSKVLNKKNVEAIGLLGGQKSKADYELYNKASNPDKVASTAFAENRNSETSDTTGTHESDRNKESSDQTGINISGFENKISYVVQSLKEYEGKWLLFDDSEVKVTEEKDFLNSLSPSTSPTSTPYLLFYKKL

On to `O=c1c2ccccc2[nH]c(=S)n1CCN1CCC(=C(c2ccc(F)cc2)c2ccc(F)cc2)CC1`, for which, in assay [1], the activity change, negative = inhibition is 10.4%. For the same molecule, the activity, negative = inhibition in assay [2] was -6.03%. The Potency in assay [3] was > 20.6 µM.

Consider `O=S(=O)(c1cccc(-c2csc(-c3ccccc3)n2)c1)N1CCOCC1`, for which the activity change, negative = inhibition in assay [1] was -13.8%. The activity, negative = inhibition in assay [2] is -9.15%. Besides, in [3], the Potency was > 20.6 µM.

As to `Oc1c(C=Nc2cccnc2)sc2ccccc12`, in assay [1], the activity change, negative = inhibition was 8.1%. The activity, negative = inhibition in assay [2] is -3.68%. The Potency in assay [3] is > 20.6 µM.

Regarding `CCOc1ccc(N2C(=O)CC(N)C2=O)cc1` (stereo not drawn), the activity change, negative = inhibition in assay [1] was -19.2%. The activity, negative = inhibition in assay [2] was -5.4%. Also, the Potency in [3] was > 20.6 µM.

Consider `Nc1c2c(nc3ccccc13)N(C1CCCCC1)CC2`, for which the activity change, negative = inhibition in assay [1] was 13.8%. Also, in [2], the activity, negative = inhibition was 16.7%. Also, in assay [3], the Potency was > 20.6 µM.

As to `COc1ccc(CCn2c(=N)c(C(=O)NCc3ccco3)cc3c(=O)n4ccccc4nc32)cc1`, in assay [1], the activity change, negative = inhibition is -1.64%. For the same molecule, the activity, negative = inhibition in assay [2] is 2.96%. In [3], the Potency is > 20.6 µM.

With `CCOC(=O)c1cc2c(=O)n3cccc(C)c3nc2n(CCc2ccccc2)c1=N`, the activity change, negative = inhibition in [1] was 9.31%. In [2], the activity, negative = inhibition is 29.4%. Also, in assay [3], the Potency was > 20.6 µM.

For the molecule `CC(=O)O[C@H]1C(=O)[C@]2(C)[C@H]([C@H](OC(=O)c3ccccc3)[C@]3(O)C[C@H](OC(=O)[C@H](O)[C@@H](NC(=O)c4ccccc4)c4ccccc4)C(C)=C1C3(C)C)[C@]1(OC(C)=O)CO[C@@H]1C[C@@H]2O`, the activity change, negative = inhibition in [1] is -5.19%. The activity, negative = inhibition in [2] was -2.52%. In addition, in [3], the Potency was > 20.6 µM.

`COc1cccc(-c2nc(NCCN3CCOCC3)c3ccccc3n2)c1O`: in assay [1], the activity change, negative = inhibition was -15.3%. Moreover, in assay [2], the activity, negative = inhibition is 6.04%. Moreover, the Potency in [3] is > 20.6 µM.

Consider `CC1(C)Cc2c(c(N3CCOCC3)nc3sc(C#N)c(N)c23)CS1`, for which the activity change, negative = inhibition in assay [1] is 11.7%. In addition, in assay [2], the activity, negative = inhibition was -14.4%. Besides, the Potency in assay [3] was > 20.6 µM.

In the case of `CCCCCCCCN[C@@H](C)[C@H](O)c1ccc(SC(C)C)cc1`, the activity change, negative = inhibition in [1] is 0.133%. In addition, in assay [2], the activity, negative = inhibition was 7.39%. Further, the Potency in [3] and in assay [4] was > 20.6 µM throughout. Further, the Potency entry in [5], in [6] and in assay [7] was “inactive” each time.

On to `CCN(CC)CCCn1c(C)cc2c(c1=O)C(c1ccccc1)C(C#N)=C(N)O2` (stereo not drawn), for which the activity change, negative = inhibition in assay [1] is 1.7%. In addition, in assay [2], the activity, negative = inhibition was 2.65%. Besides, the Potency in assay [3] is > 20.6 µM.

For `CCC(C)Nc1nc(-c2cccc(OC)c2O)nc2ccccc12` (stereo not drawn), the activity change, negative = inhibition in assay [1] is -28.3%. In assay [2], the activity, negative = inhibition was -18.2%. The Potency in [3] is > 20.6 µM.

For `COc1ccc(CCn2c(=N)c(C(=O)NCc3ccco3)cc3c(=O)n4ccccc4nc32)cc1OC`, in assay [1], the activity change, negative = inhibition is -14.6%. Moreover, in [2], the activity, negative = inhibition was -2.08%. In [3], the Potency was > 20.6 µM.

Regarding `CCOP(=O)(c1ccccc1)c1nc(-c2ccccc2C)oc1N1CCCCC1` (stereo not drawn), the activity change, negative = inhibition in assay [1] was -1.96%. For the same molecule, in assay [2], the activity, negative = inhibition is 0.694%. The Potency in assay [3] was > 20.6 µM.

As for `CCOC(=O)/C=c1\s/c(=C(\C#N)C(=O)OCC)n(-c2ccccc2)c1=O`, in assay [1], the activity change, negative = inhibition was 2.08%. Also, the activity, negative = inhibition in assay [2] was -22.2%. Moreover, in [3], the Potency was > 20.6 µM.

As for `CCC(=O)Nc1nc2ccccc2n1Cc1ccccc1C`, the activity change, negative = inhibition in assay [1] is 28.7%. The activity, negative = inhibition in assay [2] was 2.77%. Also, the Potency in [3] is > 20.6 µM.

With `Cc1cc(Nc2ccc3ccccc3c2)n2ncnc2n1`, the activity change, negative = inhibition in assay [1] is 16.7%. Further, the activity, negative = inhibition in [2] was -6.76%. Further, the Potency in assay [3] is > 20.6 µM.

Turning to `C[C@H](CCC(=O)O)[C@H]1CC[C@@H]2[C@H]3CC[C@H]4C[C@@H](O)CC[C@@]4(C)[C@H]3CC[C@]21C`, in assay [1], the activity change, negative = inhibition is 13.9%. Moreover, the activity, negative = inhibition in assay [2] is -1.14%. Further, the Potency in assay [3] and in [4] was > 20.6 µM throughout. Further, the Potency result in [5] and in assay [8] was “inactive” throughout.

Turning to `COc1ccc(CSc2nnc3n(C)c(=O)c4c5c(sc4n23)CCCC5)cc1`, the activity change, negative = inhibition in [1] is -2.6%. In [2], the activity, negative = inhibition was 0.924%. Further, in assay [3], the Potency is > 20.6 µM.

Turning to `COc1ccc(/C=N/n2cncn2)cc1CSc1ccccn1`, in [1], the activity change, negative = inhibition was -9.09%. Further, in assay [2], the activity, negative = inhibition was 10.6%. For the same molecule, the Potency in assay [3] was > 20.6 µM.

Regarding `CCOC(=O)c1[nH]c2ccc(Br)cc2c1NC(=O)CNC`, the activity change, negative = inhibition in assay [1] was 18.8%. The activity, negative = inhibition in assay [2] is -1.05%. For the same molecule, the Potency in [3] is > 20.6 µM.

Consider `COc1ccc(Cn2c(=O)c3c(nc(NCCO)n3C)n(C)c2=O)cc1`, for which the activity change, negative = inhibition in assay [1] is 1.13%. For the same molecule, the activity, negative = inhibition in assay [2] was -24.4%. Also, the Potency in [3] is > 20.6 µM.

Regarding `COc1cccc(C(=O)c2sc(NC(C)C)nc2N)c1`, the activity change, negative = inhibition in [1] was -116% (active). Further, the activity, negative = inhibition in assay [2] was -103% (active). For the same molecule, the Potency in [3] was > 20.6 µM.

Consider `NC(=O)/C(=C\c1ccncc1)c1cccc2ccccc12`, for which the activity change, negative = inhibition in assay [1] is -11.2% [at 7.69 µM]; in assay [5], 1.18% [at 11.4 µM]. Besides, in assay [2], the activity, negative = inhibition was -3.8% [at 7.69 µM]. The Potency in assay [3] is > 46 µM; in assay [4], > 9.22 µM; in [9] it was 3.16 µM (active); in assay [10] it was 2.51 µM (active). The Potency result in assay [8] was “inactive”. Moreover, the activity change, positive = activation in assay [6] is -72.7% [at 11.4 µM].
